The source of these data is PubChem BioAssay.

Structures are written as SMILES. Activity calls are given as the source filed them.

Assay [1] can be described thus: binders of probe aFSTL3 on microarray, primary screen, stem cell growth factor project, biochemical, small-molecule microarray, fluorescence 635/667 (AID 1064).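 Further: measures binding of the biotinylated anti-FSTL3 antibody to printed compounds.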 The note with it: higher = more signal.
Assay [2] in a line: binders from COS7 lysate, DM2A8 probe, primary screen, torsin A project, cell lysate, small-molecule microarray, fluorescence 635/667 (AID 1065). Conditions: higher = more signal, COS7 lysate expressing mutant human TOR1A.
Assay [3] in a line: binders of probe aFGF2 on microarray, primary screen, stem cell growth factor project, biochemical, small-molecule microarray, fluorescence 635/667 (AID 1067).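 Further: measures binding of biotinylated aFGF2 protein to printed compounds on slides; z-score merges feature fluorescence and signal-to-noise across triplicate slides.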 The note with it: higher = more signal.
Assay [4] is described as follows: binders of probe aFGF10 on microarray, primary screen, stem cell growth factor project, biochemical, small-molecule microarray, fluorescence 635/667 (AID 1071).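 Further: score merges 667 nm spot intensity and signal to noise from triplicate slides.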 Conditions: higher = more signal.
Assay [5] concerns the target Neurogenic locus notch homolog protein 2 (Homo sapiens) (UniProt Q04721). As to the kind of experiment: Notch2 binders on small-molecule microarrays, primary screen, biochemical, small-molecule microarray, 635 nm fluorescence, stem cell growth factors (AID 1073). Conditions: Notch2 binding, higher = more signal.
Assay [6] has as its target Pro-neuregulin-1, membrane-bound isoform (Homo sapiens) (UniProt Q02297). As to the kind of experiment: NRG1 binders on small-molecule microarrays, primary screen, psychiatric disease protein project, biochemical, small-molecule microarray, fluorescence 635/667 (AID 1075).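 Further: score combines 667 nm spot fluorescence with signal to noise.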 The note with it: NRG1 binding, 635 nm fluorescence, higher = more signal.
Assay [7] relates to Neuregulin-1 EGF-like domain. In words: binders of neuregulin-1 EGF-like domain, primary screen, biochemical, small-molecule microarray, 635 nm fluorescence (AID 1081).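 Further: binding of the protein to compounds printed on small-molecule microarray slides.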 Conditions: small-molecule microarray binding, higher = more signal.
Assay [8] can be described thus: FRG1 promoter luciferase signal modulators, primary screen, FRG1 inhibition for FSHD, cell-based, C2C12 myotubes, firefly/Renilla luciferase, luminescence (AID 1084). The note with it: higher = more signal, called active from +8 up or from −8 down.
Assay [9] in a line: binders of probe aFST on microarray, primary screen, stem cell growth factor project, biochemical, small-molecule microarray, fluorescence 635/667 (AID 1086).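 Further: score merges 667 nm fluorescence with signal-to-noise of each printed compound spot.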 The note with it: higher = more signal.
Assay [10] is described as follows: binders of probe aHhip on microarray, primary screen, stem cell growth factor project, biochemical, small-molecule microarray, fluorescence 635/667 (AID 1087).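 Further: score merges spot fluorescence at 667nm with spot signal to noise ratio.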 The note with it: higher = more signal.

Sequence of Neurogenic locus notch homolog protein 2 (Homo sapiens) (Q04721 whole entry, looked up, canonical isoform): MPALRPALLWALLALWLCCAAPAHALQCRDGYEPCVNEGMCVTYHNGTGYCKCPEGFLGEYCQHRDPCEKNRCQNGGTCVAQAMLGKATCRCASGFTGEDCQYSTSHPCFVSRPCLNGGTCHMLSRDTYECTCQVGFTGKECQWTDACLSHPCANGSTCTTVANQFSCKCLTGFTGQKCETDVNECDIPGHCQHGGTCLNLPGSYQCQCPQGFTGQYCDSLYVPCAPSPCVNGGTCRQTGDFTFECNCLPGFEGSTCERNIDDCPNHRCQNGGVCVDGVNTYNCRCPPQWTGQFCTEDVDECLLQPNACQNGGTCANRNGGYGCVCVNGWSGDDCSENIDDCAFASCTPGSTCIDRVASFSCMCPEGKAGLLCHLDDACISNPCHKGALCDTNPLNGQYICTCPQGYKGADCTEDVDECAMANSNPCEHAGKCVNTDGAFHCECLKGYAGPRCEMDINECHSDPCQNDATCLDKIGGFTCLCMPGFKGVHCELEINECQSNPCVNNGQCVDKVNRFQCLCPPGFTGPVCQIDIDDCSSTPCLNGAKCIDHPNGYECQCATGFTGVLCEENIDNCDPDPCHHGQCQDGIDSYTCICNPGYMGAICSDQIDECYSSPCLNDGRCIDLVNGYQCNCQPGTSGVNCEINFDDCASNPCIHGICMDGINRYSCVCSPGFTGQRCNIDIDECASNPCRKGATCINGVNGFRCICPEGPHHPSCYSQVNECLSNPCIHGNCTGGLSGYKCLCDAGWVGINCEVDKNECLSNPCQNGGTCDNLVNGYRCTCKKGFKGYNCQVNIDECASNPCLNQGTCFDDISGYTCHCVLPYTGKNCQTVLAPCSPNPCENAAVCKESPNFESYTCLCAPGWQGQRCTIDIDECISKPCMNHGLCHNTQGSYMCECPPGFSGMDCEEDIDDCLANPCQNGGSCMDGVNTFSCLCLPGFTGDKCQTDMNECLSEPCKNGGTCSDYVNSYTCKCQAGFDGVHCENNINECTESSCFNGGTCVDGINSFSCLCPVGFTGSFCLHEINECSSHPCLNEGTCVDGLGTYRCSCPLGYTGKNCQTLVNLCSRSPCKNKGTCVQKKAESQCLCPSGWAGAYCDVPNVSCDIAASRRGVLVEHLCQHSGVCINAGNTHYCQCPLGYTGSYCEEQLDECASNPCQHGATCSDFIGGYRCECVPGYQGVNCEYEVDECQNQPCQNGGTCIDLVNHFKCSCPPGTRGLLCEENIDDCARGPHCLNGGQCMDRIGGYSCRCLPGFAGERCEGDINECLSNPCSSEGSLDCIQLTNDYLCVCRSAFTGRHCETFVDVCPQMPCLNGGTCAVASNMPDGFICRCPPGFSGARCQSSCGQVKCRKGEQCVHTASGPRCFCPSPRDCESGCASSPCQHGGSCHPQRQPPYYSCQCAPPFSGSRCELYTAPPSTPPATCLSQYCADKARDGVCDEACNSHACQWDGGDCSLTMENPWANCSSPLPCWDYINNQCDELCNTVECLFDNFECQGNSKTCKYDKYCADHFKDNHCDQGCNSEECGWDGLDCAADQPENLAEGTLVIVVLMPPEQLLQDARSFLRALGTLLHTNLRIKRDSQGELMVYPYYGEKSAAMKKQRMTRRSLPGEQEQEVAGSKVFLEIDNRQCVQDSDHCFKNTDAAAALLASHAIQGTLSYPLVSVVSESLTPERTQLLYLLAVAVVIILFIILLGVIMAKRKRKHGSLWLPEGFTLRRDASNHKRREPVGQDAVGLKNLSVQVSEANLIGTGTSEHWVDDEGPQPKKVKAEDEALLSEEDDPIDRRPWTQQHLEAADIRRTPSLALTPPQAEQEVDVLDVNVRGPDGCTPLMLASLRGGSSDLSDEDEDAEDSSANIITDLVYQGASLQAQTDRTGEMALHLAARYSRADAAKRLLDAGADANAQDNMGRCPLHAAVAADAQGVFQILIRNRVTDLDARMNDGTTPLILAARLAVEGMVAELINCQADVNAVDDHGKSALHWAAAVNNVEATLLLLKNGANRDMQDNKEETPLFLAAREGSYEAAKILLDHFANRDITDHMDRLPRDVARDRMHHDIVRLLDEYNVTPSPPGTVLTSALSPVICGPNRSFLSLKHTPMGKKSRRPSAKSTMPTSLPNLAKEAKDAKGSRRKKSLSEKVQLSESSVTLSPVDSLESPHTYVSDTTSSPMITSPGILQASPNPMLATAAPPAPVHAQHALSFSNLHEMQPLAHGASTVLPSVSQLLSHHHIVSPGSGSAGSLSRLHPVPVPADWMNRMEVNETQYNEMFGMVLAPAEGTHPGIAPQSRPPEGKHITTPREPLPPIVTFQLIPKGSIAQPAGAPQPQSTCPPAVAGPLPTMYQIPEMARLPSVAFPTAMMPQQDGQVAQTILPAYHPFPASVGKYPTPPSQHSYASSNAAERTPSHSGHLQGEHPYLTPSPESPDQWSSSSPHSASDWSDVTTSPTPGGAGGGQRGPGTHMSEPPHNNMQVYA
Sequence of Pro-neuregulin-1, membrane-bound isoform (Homo sapiens) (Q02297 whole entry, looked up, the tested form may be a part, canonical isoform): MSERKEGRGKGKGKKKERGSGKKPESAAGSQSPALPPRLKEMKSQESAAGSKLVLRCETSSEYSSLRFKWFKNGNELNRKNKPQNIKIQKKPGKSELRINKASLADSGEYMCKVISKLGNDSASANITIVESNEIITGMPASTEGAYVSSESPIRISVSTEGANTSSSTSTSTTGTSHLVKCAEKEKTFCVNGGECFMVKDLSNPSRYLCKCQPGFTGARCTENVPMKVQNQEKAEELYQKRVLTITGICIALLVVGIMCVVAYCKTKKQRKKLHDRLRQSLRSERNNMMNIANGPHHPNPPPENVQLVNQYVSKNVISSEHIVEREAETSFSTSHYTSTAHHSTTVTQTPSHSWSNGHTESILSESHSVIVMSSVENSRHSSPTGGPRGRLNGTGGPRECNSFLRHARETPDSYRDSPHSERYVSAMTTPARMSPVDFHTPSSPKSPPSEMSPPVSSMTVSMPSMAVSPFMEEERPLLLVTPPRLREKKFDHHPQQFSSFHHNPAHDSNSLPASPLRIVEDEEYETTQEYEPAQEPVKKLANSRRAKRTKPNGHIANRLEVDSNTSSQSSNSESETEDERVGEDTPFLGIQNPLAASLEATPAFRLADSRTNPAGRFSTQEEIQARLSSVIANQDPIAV

Take `C=C[C@H](C)[C@H](OC(=O)Nc1ccc(SC)cc1)c1ccc(OCCO)cc1`: the composite z-score is -0.0439 in assay [1]; 1.18 in assay [2]; -0.1 in assay [3]; 0.406 in [4]; -0.34 in assay [5]; 0.745 in assay [6]. Further, the composite z-score came out at 1.15 in assay [7], 0.0319 in assay [9] and 0.0972 in assay [10]. In [8], the z-score was 4.38 (inactive).
With `CCCCNC(=O)c1ccc(C#CC(C)(C)C)c(OC(C)=O)c1`, the composite z-score is -0.769 in assay [1]; 0.212 in assay [2]; -0.132 in assay [3]; 0.572 in assay [4]; 1.04 in assay [5]; 0.158 in assay [6]. In addition, the composite z-score in [7] is 0.865; in assay [9] it was 0.031; in assay [10], -0.0994. Besides, the z-score in [8] was 4.66 (inactive).
With `O=C1O[C@@H](c2ccccc2)[C@@H](c2ccccc2)N2[C@@H](c3ccc(O)cc3)[C@]3(C(=O)Nc4ccc(C#CCCO)cc43)[C@@H](C(=O)N3CCN(c4ncccn4)CC3)[C@H]12`, the composite z-score in assay [1] was -1.14; in assay [2] it was -0.307; in assay [3] it was -0.265; in assay [4], 0.204; in [5], 0.973; in [6] it was 0.564. Moreover, the values for the composite z-score in [7], in assay [9] and in [10] were 1.35, -0.925 and -1.27, respectively. Also, the z-score in [8] is -1.55 (inactive).
As to `CCCCCCCCCCC(O)C1C=CC2C(=O)N(c3ccccc3)C(=O)C2N1Nc1ccc(C#N)cc1` (stereo not given), the composite z-score in [1] is 0.356; in assay [2], 0.179; in [3] it was -0.0262; in [4], 0.696; in [5], 1.18; in assay [6] it was 1.73. For the same compound, the composite z-score in assay [7] is 0.98; in assay [9], 0.647; in assay [10] it was 0.0626. In addition, the z-score in assay [8] is 1.05 (inactive).
With `COc1cc(OC)c(C(O)C2C=CC3C(=O)N(Cc4ccccc4)C(=O)C3N2n2cnnc2)cc1Br` (stereo not given), the composite z-score in assay [1] was -0.245; in assay [2], 2.19; in [3] it was -0.0131; in assay [4] it was 0.919; in assay [5], 0.36; in [6], 1.32. The figures for the composite z-score in assay [7], in [9] and in assay [10] were 1.12, 1.35 and -0.0645, respectively. For the same compound, in assay [8], the z-score is 0.569 (inactive).
For `CCOC(=O)C1=C[C@@H](C(C)C)N(S(=O)(=O)c2ccc(C)cc2)[C@H]1c1ccc(C(F)(F)F)cc1`, the composite z-score is -0.235 in assay [1]; 0.231 in [2]; 0.112 in assay [3]; 1.05 in [4]; 1.67 in [5]; 0.497 in assay [6]. For the same compound, the composite z-score came out at 1.22 in [7], 1.69 in assay [9] and 0.0873 in [10]. The z-score in assay [8] is -2.54 (inactive).
For `COc1cc(NN2C(C(O)c3ccc(N(C)C)cc3)C=CC3C(=O)N(c4ccccc4)C(=O)C32)cc(OC)c1OC` (stereo not given), the composite z-score in [1] amounted to 0.817; in [2], 0.0214; in [3], 0.107; in assay [4] it was 0.396; in assay [5], 1.18; in assay [6], 0.465. The values for the composite z-score in assay [7], in assay [9] and in assay [10] were 1.13, 0.588 and -0.0618, respectively. Besides, the z-score in assay [8] was 1.44 (inactive).
`CCCC#C[Si](O[C@H](CC)c1cn([C@H](C)c2ccccc2)nn1)(C(C)C)C(C)C`: the composite z-score was -0.4 in assay [1]; 1.31 in [2]; -0.0407 in assay [3]; 0.468 in assay [4]; 0.97 in assay [5]; 0.0607 in [6]. Also, the composite z-score in assay [7] is 0.181; in [9] it was 0.593; in [10], -0.407. Further, the z-score in [8] is 0.337 (inactive).
With `O=C1C[C@]2(c3ccc([N+](=O)[O-])cc3)C(=O)N(C3CC3)c3cc(CO)ccc3[C@H]2N1CC12CC3CC(CC(C3)C1)C2`, the composite z-score in [1] is -0.224; in assay [2], -0.622; in assay [3], -0.0825; in assay [4], -0.0253; in assay [5], -0.562; in [6], -0.0609. The composite z-score is -0.5 in [7], 0.0196 in assay [9] and -0.258 in assay [10]. Further, the z-score in assay [8] was -0.0608 (inactive).
On to `CCCC=C(CCC)[C@@H](NP(=O)(c1ccccc1)c1ccccc1)c1ccc(-c2ccccc2)cc1`, for which the composite z-score in assay [1] was determined as 0.0517; in [2], 0.887; in assay [3], 0.112; in assay [4], 0.704; in [5], 1.57; in assay [6] it was 1.19. The composite z-score is 1.14 in [7], 1.14 in [9] and 0.172 in assay [10]. Besides, the z-score in assay [8] was -2.1 (inactive).
As to `CC(C)c1ccc(NN2C(C(O)c3ccc(F)cc3)C=CC3C(=O)N(c4ccccc4)C(=O)C32)cc1` (stereo not given), the composite z-score was -0.26 in assay [1]; 0.25 in assay [2]; 0.187 in assay [3]; 1 in assay [4]; 1.55 in assay [5]; 1.28 in assay [6]. The figures for the composite z-score in assay [7], in assay [9] and in assay [10] were 1.04, 1.25 and -0.118, respectively. Further, the z-score in assay [8] is -0.38 (inactive).
As for `C=CCOC(=O)[C@@]1(Cc2ccccc2)C[C@H]2CO[C@H](c3ccc(OC)cc3)N2C1=O`, the composite z-score in [1] was -0.442; in assay [2] it was 0.366; in assay [3], -0.12; in [4], 0.252; in assay [5], 0.0925; in [6] it was -0.294. Besides, the values for the composite z-score in assay [7], in assay [9] and in assay [10] were 0.209, -0.135 and 0.0373, respectively. Besides, the z-score in assay [8] was -1.33 (inactive).
As for `Oc1ccc2cc[n+](Cc3cc4c(cc3Br)OCO4)cc2c1`, the composite z-score in assay [1] was 0.254; in assay [2] it was 0.0899; in assay [3] it was -0.0148; in assay [4], -0.903; in [5], -1.69; in [6], -0.614. In addition, the composite z-score is 0.565 in [7], -0.164 in [9] and -0.236 in assay [10]. In addition, the z-score in assay [8] is 0.985 (inactive).
On to `COC(=O)[C@@H]1N=C(c2ccc(OCCCO)cc2)O[C@@H]1c1ccccc1`, for which the composite z-score in [1] is 0.497; in assay [2], -0.0336; in [3] it was -0.103; in assay [4] it was -0.789; in assay [5], -0.997; in assay [6] it was 0.403. In addition, the composite z-score was 0.326 in assay [7], -0.456 in assay [9] and 0.176 in [10]. In addition, in assay [8], the z-score was 7.16 (inactive).
Regarding `CCOC(=O)C1=CC[C@@H](c2ccccc2F)N(S(=O)(=O)c2ccc(C)cc2)[C@H]1c1ccccc1`, the composite z-score in [1] was -0.419; in [2], -0.0956; in assay [3], -0.0253; in [4], 0.765; in [5] it was 1.46; in assay [6] it was 0.65. Besides, the composite z-score is 0.677 in [7], 0.789 in assay [9] and -0.11 in assay [10]. In addition, the z-score in assay [8] is -3.46 (inactive).
In the case of `COc1ccc([Si](C)(C)[C@@H]2[C@@H](CC(=O)N3Cc4ccccc4C[C@H]3CO)O[C@]3(C(=O)N(Cc4ccc(N5C(=O)c6cccc7cccc5c67)cc4)c4ccccc43)[C@H]2C)cc1`, the composite z-score was -0.184 in [1]; 0.614 in assay [2]; -0.0136 in [3]; 0.637 in [4]; 1.21 in assay [5]; 0.325 in assay [6]. In addition, the composite z-score was 1.17 in [7], 0.0242 in [9] and -0.361 in assay [10]. Also, in [8], the z-score is -1.88 (inactive).
For the compound `CC1CC/C=C\[C@H]2OC34C=CCN(C(C)C)C(=O)[C@H]3N(CCO)C(=O)[C@@H]4C2C(=O)O1` (stereo not given in full), the composite z-score in assay [1] is 0.689; in assay [2] it was 0.987; in [3], -0.159; in assay [4] it was -0.228; in assay [5], -1.19; in assay [6], 1.08. In addition, the composite z-score in assay [7] is 1.23; in assay [9] it was -0.662; in [10] it was -0.134. The z-score in [8] is 0.0746 (inactive).
